Only some compounds are listed: those with a hit (about 2.3% of all), similar ones and a draw of the others.
FUS suppressor: qHTS for Suppressors of FUS Proteinopathy: Primary screen using FUS-linked yeast assay | S. cerevisiae FUS-expressing, growth rescue, OD600, 24 h | Potency, µM (top dose mostly 76.6 µM), hits mostly activators | actives 0.24% (n = 390,000);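 note: potency is the fitted concentration of half-maximal effect; plate controls were DMSO vehicle for no effect and reference control for full effect; nearly all actives have a fitted effect of over 55% in size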
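Yeast FUS proteinopathy model; galactose-induced FUS (2%), starting OD 0.005. Cpds in dilution series, 24hr, 30C, 99% humidity. Abs 600 nm growth. Pos ctrl CP55940 (top 92uM final); neg ctrl DMSO.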
Giardia kill: Small Molecules that selectively kill Giardia lamblia: qHTS; activity change, % at 7.66 µM, hits read low; actives 0.15% (n = 340,000); Giardia lamblia trophozoite viability; AID 540267, 2011; in the data active = activity change below about -80%; inconclusive = between about -30% and that limit;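 note: parasites exposed to compound for two days anaerobically before the ATP read; % is set by controls: 0 for no effect and ±100 for the full control effect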
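Compounds were tested on trophozoites seeded at 100 cells/well and held 48 hrs at 37 deg C anaerobically. An ATP-based luminescent kit measured the remaining live cells.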
ELG1 repair inh: qHTS screen for small molecules that inhibit ELG1-dependent DNA repair in human embryonic kidney (HEK293T) cells expressing luciferase-tagged ELG1 | HEK293T ELG1-luciferase reporter, luminescence, 16 h; DNA damage induced by 5-fluorouridine | Potency, µM (titrated, usually from 46.1 µM), for inactives: top-dose activity change, negative = inhibition, hits mostly inhibitors | actives 2.3% (n = 330,000); note: potency is the fitted concentration of half-maximal effect; % is set by controls: 0 for no effect and ±100 for the full control effect; nearly all actives have a fitted effect of over 55% in size
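Step one: seed 2,000 cells per well. Step two: pin-transfer compound or DMSO alongside 5-fluorouridine. Step three: incubate 16 hr, 37 °C, 5% CO2. Step four: add ONE-Glo, wait 30 min, read luminescence.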
TRPV1 ag: HTS Assay for Compounds that Act as Agonists of the Vanilloid Receptor 1; TRPV1-expressing cells, Fluo-8 calcium influx, agonist mode; activation, % at 8.33 µM; Transient receptor potential cation channel subfamily V member 1 (Homo sapiens), Q8NER1; actives 0.19% (n = 320,000); in the data active = activation above about 80%; inconclusive = between about 30% and that limit; note: 0% is about no effect
Target sequence (Q8NER1 whole entry, looked up): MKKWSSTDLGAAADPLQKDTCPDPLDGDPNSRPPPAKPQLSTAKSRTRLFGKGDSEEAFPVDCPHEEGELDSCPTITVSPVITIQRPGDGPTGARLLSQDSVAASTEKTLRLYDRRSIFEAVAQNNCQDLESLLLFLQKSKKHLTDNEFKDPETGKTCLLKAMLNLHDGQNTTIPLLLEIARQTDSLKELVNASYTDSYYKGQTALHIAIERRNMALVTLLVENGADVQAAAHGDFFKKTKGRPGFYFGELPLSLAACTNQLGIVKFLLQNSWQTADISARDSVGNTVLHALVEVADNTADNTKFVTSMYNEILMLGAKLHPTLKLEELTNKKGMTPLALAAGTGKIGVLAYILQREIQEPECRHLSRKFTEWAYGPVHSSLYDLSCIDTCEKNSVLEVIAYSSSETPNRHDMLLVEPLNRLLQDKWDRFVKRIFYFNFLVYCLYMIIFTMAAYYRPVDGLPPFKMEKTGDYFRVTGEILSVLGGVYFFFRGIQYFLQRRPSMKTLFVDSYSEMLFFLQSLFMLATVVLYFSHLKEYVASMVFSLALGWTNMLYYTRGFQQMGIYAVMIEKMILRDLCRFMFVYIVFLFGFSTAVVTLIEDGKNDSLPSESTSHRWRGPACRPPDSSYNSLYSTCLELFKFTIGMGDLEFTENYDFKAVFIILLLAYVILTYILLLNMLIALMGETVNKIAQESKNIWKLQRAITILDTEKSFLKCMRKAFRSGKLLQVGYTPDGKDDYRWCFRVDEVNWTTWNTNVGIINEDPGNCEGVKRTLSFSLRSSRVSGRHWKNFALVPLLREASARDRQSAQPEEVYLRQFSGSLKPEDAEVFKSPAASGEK
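TRPV1-expressing cells were cultured overnight at 35.5C and loaded with Fluo-8 calcium dye for 40 to 90 min at room temperature. After a 10 s baseline, compound was added and calcium influx was read kinetically for 3 min (ex 480/em 520 nm).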
TRPV1 potentiator: HTS Assay for Compounds that Act as Potentiators of the Vanilloid Receptor 1. Transient receptor potential cation channel subfamily V member 1 (Homo sapiens), Q8NER1. TRPV1-expressing cells, Fluo-8 calcium influx, capsaicin EC20 potentiation. potentiation, % at 8.33 µM. actives 0.02% (n = 320,000); in the data active = potentiation above about 80%; inconclusive = between about 30% and that limit; note: 0% is about no effect
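Cells expressing TRPV1 were dye-loaded with Fluo-8 and read kinetically: 10 s baseline, 3 min after compound (agonist portion), then 2 min after EC20 capsaicin (allosteric enhancer portion). Calcium-bound dye fluorescence at 480/520 nm.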
Starred values were filed as active, the others as inactive; i = inactive; ? = inconclusive; . = not tested or not shown. Unless noted, calls come from the whole dose curve; as a rule, active = well fitted curve in the direction sought with a large enough effect; inconclusive = small, poorly fitted or top-dose-only effect, or another doubt; inactive = no such curve, though single readings can be large; an effect the other way counts as inactive or inconclusive.

SMILES	FUS suppressor	Giardia kill	ELG1 repair inh	TRPV1 ag	TRPV1 potentiator
CCOc1ccc(NC(=O)c2cnn3c2NC(c2ccccc2)=CC3c2cccc(OC)c2OC)cc1 (stereo not drawn)	22.4µM*	.	.	.	.
CC(C)(C)CC(=O)Nc1nnc(C(F)(F)F)s1	i	-2.7	-13.1%	-1.4	4.0
COc1ccc(C(C(=O)NC(C)(C)C)N(Cc2cccs2)C(=O)CCC(=O)Nc2cc(C)on2)cc1 (stereo not drawn)	i	0.2	?	1.1	-12.6
CC1CCN(C(=O)c2ccc(NC3=C(Cl)C(=O)N(Cc4ccccc4)C3=O)cc2)CC1	i	2.4	10.3µM*	?	5.4
O=C(Nc1ccc(Cl)cc1)c1ccc(Br)cc1F	i	-13.4	?	83.0*	-5.5
NS(=O)(=O)c1ccc(NC(=O)c2ccc3c(c2)CCCC3)cc1	i	-20.2	0.0%	91.7*	-4.8
CC(C)CC(C)NNC(=O)c1cc2ccccc2[nH]1 (stereo not drawn)	.	-26.1	?	22.4	-23.6
COc1ccc(C2(C)NC(=O)N(CC(=O)NC3CC3)C2=O)cc1 (stereo not drawn)	i	7.3	17.2%	.	.
O=C(NCCc1ccccc1Cl)c1ccc(Cn2c(=O)c3cccn3c3cccnc32)cc1	i	.	.	.	.
COc1ccc(S(=O)(=O)NCc2cccnc2)cc1OC	i	21.8	2.3%	-0.7	-6.1
CN(C)c1ccc(/C=C/C(=O)c2ccc(O)cc2)cc1	.	-12.9	.	.	.
O=C(C1CCCN(S(=O)(=O)c2cccc3nonc23)C1)N1CCN(c2cccc(Cl)c2)CC1 (stereo not drawn)	i	0.5	?	-0.6	-3.5
Cc1ccccc1C(=O)Nc1cccc(NC(=O)c2ccc(-c3ccc(Br)cc3)o2)c1	i	-0.8	9.2µM*	-2.2	9.6
CCOC(=O)c1c(C)[nH]c(C(=O)COC(=O)C23CC4CC(CC(Cl)(C4)C2)C3)c1C	i	11.5	11.6µM*	2.4	-60.3
COc1ccc(C2/C=C\CC(OCc3ccccc3)CC(=O)N2Cc2cccc(F)c2)cc1 (stereo not drawn)	i	-15.3	20.6µM*	.	.
O=C(Cn1ncc2c([nH]c3ccccc32)c1=O)NCc1cccc(Cl)c1	i	.	.	.	.
COc1ccc(NC2CCCN(C(=O)CCc3ccccc3F)C2)cc1 (stereo not drawn)	i	-10.1	11.2%	81.5*	-1.4
Cc1ccc(-n2nc(C(=O)N3CCOCC3)cc2-c2ccc(Cl)cc2)cc1	i	?	-15.5%	89.1*	0.9
O=C(NCc1cccs1)c1nn(-c2ccccc2F)nc1CO	i	.	.	.	.
Cc1ccccc1C1C(C#N)=C2N=C(N)c3c(sc4c3CCCCC4)N2C2=C1C(=O)CC(C)(C)C2 (stereo not drawn)	28.2µM*	-4.7	-16.8%	0.3	?
COC(=O)c1ccc(Cl)cc1NC(=O)NCCc1c(C)nn(C)c1C	i	.	.	.	.
O=C(N/N=C/c1ccccc1)c1ccc(CN2C(=O)c3cccc4cccc2c34)cc1	i	-16.1	?	28.0	1.4
COc1cc(/C=N/n2c(-c3ccccc3)n[nH]c2=S)cc(OC)c1O	i	-12.6	5.2%	2.4	-1.1
CCN1C(=O)c2ccccc2Sc2ccc(NC(=O)Nc3cccc([N+](=O)[O-])c3C)cc21	i	.	.	.	.
O=C(N/N=C/c1c(F)c(F)c(F)c(F)c1F)c1cc(-c2ccccc2)nc2ccccc12	i	-23.2	-5.7%	-2.1	6.4
SMILES	FUS suppressor	Giardia kill	ELG1 repair inh	TRPV1 ag	TRPV1 potentiator
CCOC(=O)C1=C(c2ccccc2)NC(N)=NC1c1ccc(OCc2ccc(C(=O)OC)cc2)cc1 (stereo not drawn)	25.1µM*	-1.7	14.8%	?	-19.3
CCN1N=C(c2ccccc2)Cn2c1nc1ccccc12	i	-0.8	-6.3%	89.6*	-14.2
O=C(CN1CCN(Cc2ccccc2F)CC1)Nc1ccccc1Cl	i	14.1	10.3µM*	16.7	-9.3
COc1ccc(C2CC(=O)c3c([nH]c(C(=O)OC4CCCCCC4)c3C)C2)cc1OC (stereo not drawn)	i	.	.	.	.
Fc1ccc2[nH]c3c(N4CCN(C5CCCCC5)CC4)ncnc3c2c1	.	.	-1.1%	-0.4	-12.3
CC(=O)c1ccc(-c2cccc(-c3nc4ccccn4c3NC3CCCCC3)c2)cc1	?	4.8	3.55µM*	4.4	-3.7
O=C(C1=C(Nc2ccccc2)c2ccccc2S(=O)(=O)N1)c1ccccc1	i	2.7	16.4µM*	10.5	1.9
NC(=O)c1cc2ccncc2c2ccccc12	i	11.4	1.3µM*	1.5	-6.3
COCCn1c(=O)c2c(nc3n2CCCN3CCc2ccccc2)n(C)c1=O	i	18.3	-12.2%	-0.4	6.8
CCOC(=O)c1ccc(NC(=O)CCCc2nc(-c3ccccc3Cl)no2)cc1	i	.	.	.	.
C=CCOC(=O)N1CCC(NS(=O)(=O)c2ccc3c(c2)CCN3C(C)=O)CC1	i	.	.	.	.
CC(=O)Nc1ccc(NC(=O)c2ccc(OCc3c(C)noc3C)cc2)cc1	i	-4.1	0.0%	.	.
O=C(NCCN1CCOCC1)C1(C(F)(F)F)C/C(=C\CCO)CCCO1 (stereo not drawn)	.	-5.0	.	.	.
O=C(c1ccco1)N(CCCN1CCOCC1)c1nc(-c2ccc(Cl)cc2)cs1	i	-2.8	20.6µM*	5.2	8.9
CCC1(O)CC2CN(CCc3c([nH]c4ccccc34)C(C(=O)OC)(c3cc4c(cc3OC)N(C=O)C3C(O)(C(=O)OC)C(OC(C)=O)C5(CC)C=CCN6CCC43C65)C2)C1 (stereo not drawn)	.	15.0	.	.	.
Cc1nc2c(c(=O)n1CCC1=CCCCC1)c1nc3ccccc3nc1n2/N=C/c1ccco1	?	19.0	5.17µM*	-0.2	7.1
Cc1sc(NC(=O)CN(C(=O)c2ccccc2F)C2CCCC2)c(C(N)=O)c1C	i	2.7	16.4µM*	9.5	6.7
Cc1ccc(NC(=O)c2ccc(=O)n(Cc3ccccc3C)c2)c(C)c1	i	.	.	.	.
O=C(N/N=C/c1cn(Cc2ccccc2)c2ccccc12)c1cccnc1	i	?	16.9%	4.2	5.7
Cc1noc(/C=C/c2ccccc2F)c1S(=O)(=O)N1CCC(C(=O)Nc2ccc(C#N)cc2)CC1	i	.	.	.	.
O=C(Nc1cccc(S(=O)(=O)N2CCCCCC2)c1)c1cc(=O)c2ccccc2o1	i	5.0	11.6µM*	23.4	0.8

Screening results from PubChem BioAssay.
